Screening data deposited in PubChem by Buhrlage Lab, Dana-Farber Cancer Institute and Novartis Institutes for BioMedical Research (Cambridge, Mass).
USP28 block: inhibitors of human USP28 deubiquitinase; Q96RU2; purified USP28, Ub-rhodamine cleavage fluorescence, 30 min; inhibition, % at 25 µM; actives 3% (n = 47,000); AID 1645857
USP17 block: blocks human USP17 ubiquitin-rhodamine cleavage; inhibition, % at 50 µM; purified USP17, Ub-rhodamine cleavage fluorescence, 3 h; actives 6.5% (n = 47,000); A8MUK1
USP30 inh: human USP30 deubiquitinase inhibition. Q70CQ3. purified USP30, Ub-rhodamine cleavage fluorescence. inhibition, % at 25 µM. actives 5.3% (n = 47,000). AID 1645860
Target sequence (Q70CQ3 whole entry, looked up): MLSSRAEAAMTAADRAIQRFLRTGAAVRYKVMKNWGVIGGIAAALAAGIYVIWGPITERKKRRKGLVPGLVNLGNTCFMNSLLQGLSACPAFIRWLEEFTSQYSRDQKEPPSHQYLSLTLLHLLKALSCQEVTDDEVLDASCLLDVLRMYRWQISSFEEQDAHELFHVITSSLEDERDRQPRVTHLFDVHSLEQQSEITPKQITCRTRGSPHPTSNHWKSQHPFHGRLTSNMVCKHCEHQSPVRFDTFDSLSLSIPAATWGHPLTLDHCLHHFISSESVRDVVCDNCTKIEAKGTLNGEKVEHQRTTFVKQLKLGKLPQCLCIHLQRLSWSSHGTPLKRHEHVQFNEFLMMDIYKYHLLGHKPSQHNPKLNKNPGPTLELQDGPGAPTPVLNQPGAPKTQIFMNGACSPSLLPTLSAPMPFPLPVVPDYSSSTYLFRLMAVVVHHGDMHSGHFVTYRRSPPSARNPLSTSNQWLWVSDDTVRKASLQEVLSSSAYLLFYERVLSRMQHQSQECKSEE
Hits are given with their value; – = inactive; · = not tested or not shown. Shown are actives, neighbours in structure and some others; about 11% of the full set was active somewhere. No stated cut-off is given here; in the data, active means inhibition above about 30%; inactive means the rest.

SMILES | USP28 block | USP17 block | USP30 inh
O=C(Nc1ccc(Cn2cnc(-c3nc(-c4ccccc4)no3)c2)cc1)c1ccccc1F | – | · | 31.5
CCOC(=O)c1ccc(NC(=O)Cn2c(=O)n(CC(=O)NCc3ccco3)c(=O)c3ccccc32)cc1 | – | 41 | 59
CCn1cc(C(=O)CSc2ncn[nH]2)c2ccccc21 | – | – | –
O=C(Nc1ccccc1F)C1CCCN(S(=O)(=O)N2CCCCCC2)C1 (configuration not stated) | – | – | –
O[C@@H]1C[C@H]2CN(Cc3ccccc3F)[C@@H](Cc3ccccc3)CN2C1 | – | – | –
Cc1c(OCc2ccccc2F)ccc2c1OC(C)(C)CC2=O | – | 30.7 | –
O=C(O)c1c(CNC2CCCCCC2)c2ccccc2n1Cc1ccc(F)cc1 | – | · | –
CCOc1cc2c(cc1OCC)C(c1ccc(Cl)cc1)N(c1ccc(C(=O)O)cc1)C(=O)C2 (configuration not stated) | – | – | 31
O=C(c1cc(-c2ccc(F)cc2)n[nH]1)N1CCN(C2CCCCC2)CC1 | – | – | –
COc1ccc(O)c(C(=O)c2cc(C#N)c(=O)n(-c3cccc(C(F)(F)F)c3)c2)c1 | – | – | –
O=C(CC1CCCCC1)N1CCN(c2nnc3ccccn23)CC1 | – | – | –
O=C(NCc1ccccn1)C1CCN(c2cncnc2N2CCCCC2)CC1 | 41 | – | –
O=C(NCc1ccc2c(c1)OCO2)c1cccc(-c2cnc(N3CCCC3)nc2)c1 | – | 30 | 43
Cc1cccc(NC(=O)CN2C(=O)COc3cc(S(=O)(=O)N4CCCC4)ccc32)c1C | – | – | 60
COc1cccc(C(=O)Nc2cccn3nc(C)nc23)c1 | – | – | –
Cc1ocnc1C(=O)N1CCC2(C/C=C/CCOc3ccccc3C(=O)NC2)CC1 | – | – | –
Cc1cc(C(=O)COC(=O)c2cc(=O)[nH]c3ccccc23)c(C)n1CC1COc2ccccc2O1 (configuration not stated) | – | – | –
CC(=O)Nc1ccc(S(=O)(=O)N2CCC(C(=O)Nc3ccc4cc[nH]c4c3)CC2)cc1 | – | – | –
CC1CCN(S(=O)(=O)c2cn(CC(=O)NCc3ccccc3)cn2)CC1 | – | – | –
Cc1ccc(CSc2nc3nc4c(cn3n2)C(=O)CCC4)cc1 | · | – | ·
Cc1cc(C)nc(NC(=O)c2ccco2)n1 | – | – | –
COc1ccc(C2CC(c3ccc(Cl)cc3)N(C(=O)C(C)(C)C)c3ncnn32)cc1 (configuration not stated) | – | – | –
O=[N+]([O-])c1c(Cl)cccc1-c1c[nH]cc1Cl | 48 | – | –
O=C(NCc1ccco1)C1CCN(c2cncnc2N2CCCC2)CC1 | – | – | –
Cc1cccc(OCC(=O)Nc2ccc3c(c2)NC(=O)C(C)O3)c1 (configuration not stated) | – | – | –
SMILES | USP28 block | USP17 block | USP30 inh
COc1cc(O)c2c(c1)C(=O)c1cc3c(c(O)c1C2=O)C(OC1OC(C)C(OC)C(O)C1OC)C(OC)C(C)(O)C3=O (configuration not stated) | – | – | –
CC1(C(=O)N2CCC3(CC2)CC(Oc2ccc(Cl)cc2)CO3)CCN(C2CCCC2)CC1 (configuration not stated) | – | – | –
Cc1cccc(NC(=O)CNc2nc(Nc3ccccc3)nc(Nc3ccccc3)n2)c1 | – | · | 32
Cc1ccc(NS(=O)(=O)c2cc(-c3[nH]ncc3C(=O)N3CCOCC3)oc2C)cc1C | – | – | –
Cc1[nH]c2ccccc2c1C(=O)COc1ncnc2sc(C)c(C)c12 | – | – | –
CCc1nnc(NC(=O)c2nnn(-c3ccccc3Cl)c2C)s1 | 60 | – | 37
Cc1ccc(NC(=O)CNC(c2ccccc2)c2ccccc2)c(F)c1 | – | – | –
O=C(c1ccc(-n2ccnc2)nc1)N(Cc1ccco1)C1CCCC1 | – | – | –
Cc1sc(NC(=O)CNc2ccccc2)nc1-c1ccc2c(c1)CCN2C(=O)C1CCCCC1 | – | 47.2 | –
CC(C)N1CCN(S(=O)(=O)c2ccc3c(c2)OCCCO3)CC1 | – | – | –
COc1ccccc1NC(=O)Nc1ccc(NC(=O)c2ccccc2O)cc1 | – | 31 | 59
COc1ccc(NC(=O)CSc2ncc3c(n2)-c2ccccc2N(C)S3(=O)=O)cc1 | – | – | –
CN1C(=O)c2ccccc2C(C(=O)N2CCN(c3ccc([N+](=O)[O-])cc3)CC2)C1c1cccs1 (configuration not stated) | – | · | –
NC(=O)c1cccc(OCCOc2ccccc2)c1 | – | – | 49
Cc1nc2sc3c(NCc4cccnc4)ncnc3c2c2c1COC(C)(C)C2 | – | · | –
CC(OC(=O)c1cc(S(=O)(=O)Nc2ccccc2F)ccc1Cl)C(=O)Nc1ccc([N+](=O)[O-])cc1C(F)(F)F (configuration not stated) | – | – | –
COc1ccc(NC(=O)COCC(=O)Nc2ccc(C#N)cc2)c(OC)c1 | – | – | –
CCn1nnc2c(N3CCOCC3)ncnc21 | – | – | –
COc1ccc(OC)c(NC(=O)CNC(c2ccccc2)c2ccccc2)c1 | – | – | 33
CN(C)[C@@H]1CN(C(=O)CCn2nnc3ccccc32)C[C@H]1O | – | – | –
CNC(=O)C1(c2cnccn2)CCCN1Cc1cc2ccccc2o1 (configuration not stated) | – | – | –
COc1cccc(CNC(=O)c2ccc(N3CCc4ccccc43)s2)c1OC | – | – | –
Cc1cccc(S(=O)(=O)NCc2nc3cccnc3n2C2CC2)c1 | – | · | –
C[C@@]12CCc3occc3C1CCC13CC(CCC12)[C@@](O)(CO)C3 (some centres not stated) | – | 47 | 32
O=C(COc1cccc(Cl)c1)N1CCSc2ccccc21 | 39 | – | 36
SMILES | USP28 block | USP17 block | USP30 inh
O=c1c2c(ccn1Cc1nc(-c3ccccc3)no1)ccn2CC1CC1 | · | – | ·
O=C(Cn1c(=O)[nH]c2c(-c3ccc(F)cc3)c[nH]c2c1=O)NCc1ccc(F)cc1 | – | – | –
CCn1c(=O)c2cc(OC)c(OC)cc2n(CC(=O)c2ccc(OC)c(OC)c2)c1=O | – | – | 47.4
O=C1c2ccccc2S(=O)(=O)N1Cc1ccc2nonc2c1 | 37 | – | –
CC(=O)Nc1ccc(Sc2ccc(C)cc2)cc1 | – | – | –
O=C(Nc1cnn(-c2ncc(N3CCCC3)cn2)c1)c1cccnc1 | · | – | ·
CCN1CCN(c2nc(-c3cnc(N4CCC(C)CC4)nc3C)cc(=O)[nH]2)CC1 | – | – | –
O=C(Cn1cccc1-c1nc(-c2ccccc2)cs1)N1CCOCC1 | – | 74 | –
Cc1ccc(S(=O)(=O)c2cnc3ccc(F)cc3c2N2CCCC2)cc1 | – | – | 37
